Screens as filed in PubChem.
A selection: hits, their analogues and other compounds. The true share with any hit is near 2.4%.
FEN1 inh: qHTS Assay for the Inhibitors of Human Flap endonuclease 1 (FEN1); P39748; Recombinant FEN1 flap cleavage, fluorescence, 15 min; Potency, µM (series often up to 114 µM), inactives show at the top dose activity change, negative = inhibition, usual class: inhibitors; actives 0.35% (n = 390,000); also: % is scaled to controls: 0 for no effect and ±100 for the full control effect; nearly all actives have a fitted effect of over 65% in size
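Enzyme 10 nM, 15 min RT preincubation with compound; start with substrate 50 nM final; reads at 0 and 15 min; qHTS titration, four-parameter Hill fit.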
Pol beta inh: qHTS Assay for Inhibitors of DNA Polymerase Beta; Pol beta primer extension/strand displacement, fluorescence kinetic; Potency, µM (series often up to 114 µM), inactives show at the highest dose activity change, negative = inhibition, actives largely listed as inhibitors; actives 1.3% (n = 340,000); also: % is scaled to controls: 0 for no effect and ±100 for the full control effect
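Reaction started by 50 nM substrate onto compound-treated Pol beta (10 nM, 15 min preincubation, room temperature); plates read at 0 min and 10 min. Normalized concentration-effect data fitted by four-parameter Hill equation.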
Pol iota inh: qHTS for Inhibitors of Polymerase Iota. DNA polymerase iota (Homo sapiens), Q9UNA4. Pol iota fluorescent replication assay, 10 min. Potency, µM (doses to about 115 µM), for inactives: at the highest dose activity, negative = inhibition, usual class: inhibitors. actives 1% (n = 390,000). AID 588590, 2011
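Pol iota at 10 nM preincubated 15 min with compounds at room temperature; reaction started with fluorescent substrate, 50 nM final. Fluorescence read kinetically at 0 and 10 min; buffer-only wells as negative control.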
POLH inh: qHTS for Inhibitors of Polymerase Eta; DNA polymerase eta (Homo sapiens), Q9Y253; recombinant Pol eta, fluorescent DNA replication assay; Potency, µM (highest dose often 114 µM), for inactives: at the highest dose activity change, negative = inhibition, hits mostly inhibitors; actives 1.2% (n = 390,000); also: % is scaled to controls: 0 for no effect and ±100 for the full control effect
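Pol eta at 10 nM preincubated with compounds 15 min at room temperature; reaction started with fluorescent substrate (50 nM final) and read kinetically at 0 and 10 min.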
Pol kappa inh: qHTS for Inhibitors of Polymerase Kappa; Potency, µM (top dose mostly 107 µM), inactives show at the highest dose activity, negative = inhibition, most hits filed as inhibitors; AID 588579, 2011; actives 0.53% (n = 400,000); purified Pol kappa, fluorescent DNA synthesis assay, 10 min; DNA polymerase kappa (Homo sapiens), Q9UBT6; also: % is scaled to controls: 0 for no effect and ±100 for the full control effect
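50 nM final substrate added after 15 min RT preincubation of 10 nM Pol kappa with compound; fluorescence read at 0 and 10 min.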
WRN inhibitor: qHTS for Inhibitors of WRN Helicase; Potency, µM (doses to about 114 µM), for inactives: at the top dose activity change, negative = inhibition, hits mostly inhibitors; actives 0.46% (n = 360,000); WRN helicase unwinding, fluorescent forked duplex, kinetic; also: % is scaled to controls: 0 for no effect and ±100 for the full control effect; nearly all actives have a fitted effect of over 55% in size
Target sequence (Q14191 whole entry, looked up): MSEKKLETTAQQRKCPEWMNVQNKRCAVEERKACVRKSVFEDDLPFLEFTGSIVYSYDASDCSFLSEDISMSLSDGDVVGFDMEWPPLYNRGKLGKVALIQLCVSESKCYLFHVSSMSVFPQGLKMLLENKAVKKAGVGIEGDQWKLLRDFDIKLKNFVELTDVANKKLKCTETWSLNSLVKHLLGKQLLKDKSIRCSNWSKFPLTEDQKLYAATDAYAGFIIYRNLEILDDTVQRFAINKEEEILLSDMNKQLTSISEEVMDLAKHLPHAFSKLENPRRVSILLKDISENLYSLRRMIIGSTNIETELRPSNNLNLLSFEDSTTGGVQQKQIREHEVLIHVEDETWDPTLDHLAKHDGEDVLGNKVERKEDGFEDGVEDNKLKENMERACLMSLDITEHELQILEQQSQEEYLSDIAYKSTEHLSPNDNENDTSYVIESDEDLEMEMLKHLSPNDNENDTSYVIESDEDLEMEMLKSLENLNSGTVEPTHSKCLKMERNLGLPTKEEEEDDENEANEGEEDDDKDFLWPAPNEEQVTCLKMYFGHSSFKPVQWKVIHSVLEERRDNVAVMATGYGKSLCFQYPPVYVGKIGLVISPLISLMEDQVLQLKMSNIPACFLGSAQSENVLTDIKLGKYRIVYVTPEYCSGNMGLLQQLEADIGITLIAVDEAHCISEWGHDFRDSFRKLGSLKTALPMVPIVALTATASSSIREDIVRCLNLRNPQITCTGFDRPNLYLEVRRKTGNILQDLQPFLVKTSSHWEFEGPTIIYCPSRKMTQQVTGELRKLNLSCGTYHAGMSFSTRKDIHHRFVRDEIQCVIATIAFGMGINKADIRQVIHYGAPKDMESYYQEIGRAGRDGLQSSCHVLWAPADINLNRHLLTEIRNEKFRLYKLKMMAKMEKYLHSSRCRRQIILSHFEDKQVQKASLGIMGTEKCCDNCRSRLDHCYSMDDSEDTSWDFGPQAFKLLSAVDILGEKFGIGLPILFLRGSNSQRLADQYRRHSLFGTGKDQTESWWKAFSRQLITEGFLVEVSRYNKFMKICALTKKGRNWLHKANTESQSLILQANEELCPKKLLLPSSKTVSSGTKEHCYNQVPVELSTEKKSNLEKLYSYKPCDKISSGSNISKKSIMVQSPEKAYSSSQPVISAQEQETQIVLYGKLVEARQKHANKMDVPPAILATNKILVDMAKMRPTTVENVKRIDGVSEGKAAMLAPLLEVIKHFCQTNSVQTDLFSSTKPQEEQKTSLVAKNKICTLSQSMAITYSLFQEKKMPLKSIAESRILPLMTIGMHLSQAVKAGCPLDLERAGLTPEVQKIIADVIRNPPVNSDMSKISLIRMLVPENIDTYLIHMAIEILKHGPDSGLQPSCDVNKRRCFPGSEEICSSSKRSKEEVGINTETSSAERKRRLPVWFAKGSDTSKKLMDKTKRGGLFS
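Primary qHTS, 1536-well format. 20 nM WRN + compound, 15 min RT; start with 100 nM forked fluorophore/quencher duplex, 2 mM ATP (final); kinetic read ex 525/em 598 nm.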
* = called active by the depositor; ? = inconclusive; . = not tested or not shown; [ ] = another dose, or the depositor's remark. Calls follow the shape of the dose curve; as a rule, active = well fitted curve in the direction sought with a large enough effect; inconclusive = small, poorly fitted or top-dose-only effect, or another doubt; inactive = no such curve, though single readings can be large; an effect the other way counts as inactive or inconclusive. Potency is read from the fitted curve at half-maximal effect.

SMILES | FEN1 inh | Pol beta inh | Pol iota inh | POLH inh | Pol kappa inh | WRN inhibitor
Cc1cccc(NC(=O)c2ccc(Cn3nc(N4CCN(c5ccccc5)CC4)ccc3=O)o2)c1C | -5% | -18% | ? | 2% | -15% | .
CCOC(=O)c1c(N)sc(=S)c2c1CCC2 | -19% | 8.9µM* | ? | ? | -29% | -28%
COC1=CC(=O)C(C2CC(=O)c3c(O)cc(O)cc3O2)=CC1=O (stereo not given) | 50µM* | . | ? | ? | 32µM* | 28µM*
O=C(N/N=C/c1ccc(O)c(Br)c1)c1cc2c(ccc3ccccc32)o1 | 15% | 0% | 1% | 6% | -15% | -4%
COc1cccc(/C=C(/C#N)c2ccc(F)cc2)c1OCc1cccc(C(=O)O)c1 | -2% | 40µM* | ? | ? | -28% | -21%
CC1(C)S[C@@H]2C(C(=O)O)NC(=O)N2C1C(=O)O (stereo not given in full) | -10% | . | -1% | . | -25% | .
O=C1c2ccccc2-c2onc3c(Oc4ccccc4)cc(O)c1c23 | . | 35µM* | . | . | . | .
CC(=O)Nc1cccc(-n2nnc(SCC(=O)Nc3ccc(F)c(Cl)c3)n2)c1 | -13% | ? | 79µM* | ? | -7% | -26%
COCCN(C(=O)COC(=O)/C=C/c1ccco1)c1c(N)n(Cc2ccccc2)c(=O)[nH]c1=O | -3% | 28µM* | ? | ? | -32% | 1%[11.6 µM]
O=C1NN(c2ccccc2)C(=O)/C1=C\c1cccn1-c1ccc(Cl)c([N+](=O)[O-])c1 | 2% | ? | ? | 20µM* | ? | -11%[57.1 µM]
O=c1[nH]c2ccc(S(=O)(=O)Nc3cc(Cl)ccc3O)cc2o1 | -6% | ? | ? | 89µM* | ? | .
CCOC(=O)CNC(=O)C1CCCCC1 | -2% | . | 21% | . | 3% | .
CCn1c(SCC(=O)N2c3ccccc3Sc3ccccc32)nnc1-c1ccco1 | -14% | 45µM* | 15% | -14% | -4%[60.1 µM] | -17%
COc1ccc(NC(=O)Cn2nnc(-c3nc(-c4ccncc4)no3)c2N)cc1OC | 12% | 79µM* | 25% | . | -6% | .
CCCCNC(=S)N1CCN(C(c2ccccc2)c2ccccc2)CC1 | -16% | 0% | 100% | -25% | -10% | 0%
O=C1C=C(c2ccccc2)OC2(CCCC2)O1 | 0% | -3% | 12% | 9% | -11% | 0%
Cc1cc(OCCn2c(CCNC(=O)C3CCCCC3)nc3ccccc32)ccc1Cl | -19% | 6% | 20% | -17% | ? | .
COc1ccc2[nH]c(O)c(N=NC(=O)Cc3cccs3)c2c1 | -16% | ? | ? | 32µM* | -40% | -2%[11.6 µM]
CC(OC(=O)c1ccc(-n2cnnn2)cc1)C(=O)Nc1ccc(F)c(F)c1F (stereo not given) | -22% | . | 40µM* | 56µM* | ? | -18%
Cc1c2cnn(CC(=O)NCCc3ccccc3)c(=O)c2c(C)n1Cc1ccccc1 | -19% | 0% | 24% | 10% | 2% | .
Cc1cc(C)c(Cn2c3ccccc3c3cnn(CC(=O)NCCCc4ccccc4)c(=O)c32)c(C)c1 | 8% | -22% | 1% | -19% | -8% | .
CCc1ccc(NC(=O)Cn2c(-c3cncs3)nc3ccccc32)cc1 | -3% | -1% | 8% | -21% | -7% | .
COc1cc(Cl)cc(C(c2c(C(=O)O)[nH]c3ccccc23)c2c(C(=O)O)[nH]c3ccccc23)c1O | -8% | 89µM* | ? | ? | ? | -8%[11.6 µM]
COc1cc(NS(=O)(=O)c2cnc(N)nc2)cc(OC)c1 | -16% | 29% | 15% | 15% | -5%[60.1 µM] | .
N=C1/C(=C\c2ccc(SCc3ccccc3)o2)C(=O)N=C2SC(CC(=O)N3CCOCC3)=NN12 | -15% | ? | 10µM* | 56µM* | ? | -13%
SMILES | FEN1 inh | Pol beta inh | Pol iota inh | POLH inh | Pol kappa inh | WRN inhibitor
CN(C)c1ccc(C(CNC(=O)c2ccc(C(C)(C)C)cc2)N2CCOCC2)cc1 (stereo not given) | -6% | -27% | 36% | -24% | 4%[60.1 µM] | .
COc1ccc(/C=C2/C(=O)N(c3ccccc3)N=C2C)cc1Br | ? | 18% | 1.3µM* | ? | 3% | -17%[11.6 µM]
CCc1ccc(CNC(=O)C2CCN(C(=O)c3ccc(-n4ccc5ccccc54)s3)CC2)cc1 | -7% | 14% | ? | -15% | ? | .
N#Cc1c(N)oc(-c2ccco2)c1-c1ccco1 | -17% | -16% | ? | ? | ? | -35%
COc1cc2c(NC3CCN(C)CC3)nc(N3CCCCC3)nc2cc1OCCOCCN1CCCC1 | 20µM* | . | ? | . | -19% | .
O=c1cc(-c2ccc(O)c(O)c2)oc2ccc3ccccc3c12 | ? | . | ? | ? | -24% | -30%
Cc1ccc(C2CC(=O)N3CN(c4ccc(Br)cc4)CSC3=C2C#N)o1 (stereo not given) | -7% | 32µM* | ? | 4% | -7% | 2%
O=C(N/N=C/c1c(-c2ccccc2)[nH]c2ccccc12)c1cccnc1 | ? | ? | -26% | -13% | -23% | -23%
O=C(N/N=C/c1ccccc1Cl)c1[nH]c2ccc(Br)cc2c1-c1ccccc1 | ? | ? | 79µM* | 50µM* | ? | 25µM*
COc1ccccc1C(=O)Nc1nnc(SCc2cc(=O)c3cc(Cl)ccc3[nH]2)s1 | -9% | 4µM* | -22% | -8% | -7%[60.1 µM] | .
CC(C)(Oc1ccc(-c2ccco2)cc1)C(=O)O | . | 40µM* | . | . | . | .
COc1cccc(CNC(=O)C(Cc2ccccc2)NS(=O)(=O)c2ccc3c(c2)CCN3C(C)=O)c1 (stereo not given) | 8% | -21% | -5% | -9% | -4% | .
Cc1cccc(C(=O)Nc2cccc(C(=O)OCc3cc(=O)n4ccsc4n3)c2)c1 | 5% | -14% | 5% | -12% | -15%[60.1 µM] | .
